The results in this text go back to PubChem BioAssay AID588342 (National Center for Advancing Translational Sciences (NCATS), 2011).

Hit rate of the full screen: of about 360,000 compounds, about 25,000 (6.9%) were called active. Entries that show only a call come without a potency. Inconclusive results (about 9%) are left out. The call rests on the fitted dose curve; in most records, active means well fitted inhibition curve with a large enough effect; inconclusive means small, poorly fitted or top-dose-only effect; inactive means flat fitted curve, though single readings scatter. Only a selection was taken, and actives are over-represented in it overall.
Potency means the concentration at half of the fitted maximal effect.

Luciferin 4-monooxygenase (Photinus pyralis), sequence (P08659 whole entry, looked up): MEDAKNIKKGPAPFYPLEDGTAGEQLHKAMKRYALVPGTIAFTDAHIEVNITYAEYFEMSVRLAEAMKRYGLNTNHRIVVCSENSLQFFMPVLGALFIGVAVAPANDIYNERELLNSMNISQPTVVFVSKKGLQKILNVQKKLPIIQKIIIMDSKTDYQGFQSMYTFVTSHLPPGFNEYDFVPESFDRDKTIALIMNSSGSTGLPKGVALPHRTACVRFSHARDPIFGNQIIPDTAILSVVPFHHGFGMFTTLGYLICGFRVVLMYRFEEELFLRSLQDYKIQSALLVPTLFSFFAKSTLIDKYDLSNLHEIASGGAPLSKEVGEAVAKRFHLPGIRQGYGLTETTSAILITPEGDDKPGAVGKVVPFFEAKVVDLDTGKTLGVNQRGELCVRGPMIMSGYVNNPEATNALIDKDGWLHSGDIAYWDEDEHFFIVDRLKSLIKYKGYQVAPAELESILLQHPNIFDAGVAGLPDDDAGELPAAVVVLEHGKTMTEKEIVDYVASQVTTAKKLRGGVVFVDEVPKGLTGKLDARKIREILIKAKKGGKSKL

This experiment deals with Luciferin 4-monooxygenase (Photinus pyralis) (UniProt P08659). The experiment in a line: qHTS profiling assay for firefly luciferase inhibitor/activator using purifed enzyme and Km concentrations of substrates (counterscreen for miR-21 project). Further: nearly all actives have a fitted effect of over 55% in size. To be noted: purified FLuc, luminescence inhibition; series mostly up to 57.5 µM. The gist of the method:
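Purified P. pyralis luciferase (10nM final) with 10uM D-luciferin and 10uM ATP (Km levels) in 50mM Tris acetate pH 7.5, 10mM Mg acetate, 0.01% Tween-20, 0.05% BSA; qHTS 6-point titration, ~60 µM downward; luminescence read.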
For orientation: qHTS replaces the single test concentration by a dilution series.
With `Oc1ccc(-c2nc3ccc(Cl)cn3c2Nc2ccc3c(c2)OCO3)cc1`, the Potency result is “inactive”.

On to `CCOC(=O)c1cc2c(=O)n3ccccc3nc2n(CCCOC)c1=NC(=O)C(C)Oc1ccccc1` (configuration not stated), for which the Potency entry is “inactive”.

For the compound `COc1ccc(S(=O)(=O)Nc2cc(C)on2)cc1NC(C)=O`, the Potency entry is “inactive”.

For the compound `Cc1ccc(C)c(Cn2c(C)c(CNCc3ccc(F)cc3)c(C(=O)O)c2C)c1`, the Potency entry is “inactive”.

As to `CCCOc1ccc(C(=O)NCCc2ccccc2)cc1`, the Potency was 1.07 µM (active).

In the case of `Cc1ccc(C)c(N2CCN(C(=O)Cn3nc(C)c4sc5ccccc5c4c3=O)CC2)c1`, the Potency entry was “inactive”.

For `O=C(CSc1nnc(C2CC2)n1Cc1ccccc1)Nc1cccnc1Cl`, the Potency result is “inactive”.

For `COc1ccc(OC)c(CNC(=O)c2c3c(nc4ccccc24)C(=O)N(C2CCCCC2)C3)c1`, the Potency entry is “inactive”.

As for `Cc1cccc(C(=O)Nc2ccc(CC(=O)O)cc2)c1`, the Potency was 9.53 µM (active).

Regarding `COc1cccc(CNC(=O)CN2C(=O)CCc3cc(S(=O)(=O)N4CCOCC4)ccc32)c1`, the Potency result is “inactive”.

`COc1ccc(NC(=S)SC)cc1OC`: the Potency entry was “inactive”.

Regarding `CCOc1ccc(CNC(=O)c2ccc3c(c2)nnn3C2CCCC2)cc1`, the Potency result was “inactive”.

As to `Cc1cc(C)c(/C=C/c2onc(C)c2S(=O)(=O)N2CCC(C(=O)Nc3ccc(Cl)cc3C)CC2)c(C)c1`, the Potency entry is “inactive”.

For the compound `O=C(Nc1cccc2cccnc12)c1cccc(Cl)c1`, the Potency was 15.1 µM (active).

With `COc1cccc(C(=O)OCc2cc(=O)oc3c(C)c(C)ccc23)c1OC`, the Potency was 16.9 µM (active).

`CCOC(=O)c1c(SCC(=O)Nc2cccc(C)c2C)nc(=O)[nH]c1C`: the Potency entry is “inactive”.

`CCOc1ccc(NC(=O)Cn2c(=O)n(CCCC(=O)NCc3ccc4c(c3)OCO4)c(=O)c3ccccc32)cc1`: the Potency result is “inactive”.

Consider `O=c1c2c(nc3cc(-c4cccc(Cl)c4)[nH]n13)CCCC2`, for which the Potency was 0.478 µM (active).

On to `CC1(C)CC(N2CCN(C(c3ccccc3)c3ccccc3)CC2)=CC(=[N+]2CCCCC2)C1`, for which the Potency result is “inactive”.

Regarding `COc1cc(-c2cc3n(C)c(C)c(CCC(=O)Nc4ccc(F)cc4)c(=O)n3n2)cc(OC)c1OC`, the Potency result is “inactive”.

In the case of `CCCc1nn2c(=O)cc(COC(=O)c3ccc(NC(=O)C(C)Oc4ccccc4)cc3)nc2s1` (configuration not stated), the Potency result is “inactive”.

As for `O=C(COc1ccccc1F)OCc1cc(=O)n2nc(C3CCCCC3)sc2n1`, the Potency result was “inactive”.

In the case of `O=S1(=O)CCC(NC(=S)SCc2ccccc2Br)C1` (configuration not stated), the Potency result was “inactive”.

On to `CCCCN(CC)C(=S)Nc1ccc2nc3n(c(=O)c2c1)CCCCC3`, for which the Potency result is “inactive”.

On to `Cc1ccc(-c2nc(SCc3ccc(Br)cc3)n3[nH]c(=O)cc3n2)cc1`, for which the Potency result was “inactive”.

In the case of `C/C(CC(=O)Nc1ccc(N(C)C)cc1)=N\NC(=O)c1ccccc1F`, the Potency result is “inactive”.

Regarding `COc1ccc(NC2CCCN(C(=O)c3ccncc3)C2)cc1` (configuration not stated), the Potency result was “inactive”.

As for `NS(=O)(=O)c1ccc2nc(NC(=O)C3=COCCO3)sc2c1`, the Potency is 12 µM (active).

Take `COc1ccc(Nc2ncc(C(=O)Nc3cc(C)ccc3OC)c3ccccc23)cc1`: the Potency result was “inactive”.

`Cc1cccc(OCC(=O)Nc2ccccc2F)c1`: the Potency is 21.3 µM (active).

On to `CCCC(NCC(=O)Nc1ccccc1C(=O)NC1CC1)c1ccccc1` (configuration not stated), for which the Potency entry is “inactive”.

With `C=CCn1c(C)cc(C2=NNC(=NCC)SC2)c1C`, the Potency is 0.151 µM (active).

As for `CCNC(=S)NNC(=O)c1ccc2ncccc2c1`, the Potency result was “inactive”.

For the compound `Cc1nc(-c2ccc(NC(=O)c3cccs3)cc2)cs1`, the Potency was 0.426 µM (active).

Turning to `Cc1ccc(C(=O)O/N=C(\N)c2ccccn2)cc1Cl`, the Potency was 0.169 µM (active).

Turning to `Cc1cc(-n2nc(C)cc2C)n2ncc(-c3ccccc3)c2n1`, the Potency result is “inactive”.

As for `O=C(NCc1ccncc1)NC12CC3CC(CC(C3)C1)C2`, the Potency result is “inactive”.

Take `O=C(c1ccc(S(=O)(=O)N2CCOCC2)cc1)N1CCN(c2ccccc2)CC1`: the Potency result was “inactive”.

For the compound `O=C(c1ccc(F)cc1)N1CCCC(c2nc(-c3cccs3)no2)C1` (configuration not stated), the Potency entry is “inactive”.

`Cc1ccoc1C(=O)Nc1cccc(Oc2ccccc2)c1`: the Potency is 6.75 µM (active).

In the case of `COc1ccc(Cl)cc1NC(=O)COc1ccc2c(c1)OCO2`, the Potency result was “inactive”.

On to `COc1ccc(CCC(=O)NCc2ccc3c(c2)CCN3C(=O)c2ccc(F)cc2)cc1`, for which the Potency entry is “inactive”.

Consider `COc1ccc(C)cc1S(=O)(=O)Nc1cc2c3c(c1)CCC(=O)N3CCC2`, for which the Potency entry was “inactive”.

On to `COc1ccc(C(=O)Nc2ccc(C(=O)NCC3CCCO3)cc2)c(OC)c1OC` (configuration not stated), for which the Potency entry was “inactive”.

On to `COc1cccc2[nH]c(C(=O)NCCc3ccccc3)cc12`, for which the Potency is 23.9 µM (active).

For the compound `CCCCn1c(SCc2ncc(-c3ccccc3)o2)nc2cc(S(N)(=O)=O)ccc21`, the Potency entry was “inactive”.

`CCC1CCCCN1C(=S)Nc1ccc(S(=O)(=O)Nc2ncccn2)cc1` (configuration not stated): the Potency entry was “inactive”.

With `CC(C(=O)N(C)CC(=O)Nc1ccccc1C(F)(F)F)N1C(=O)c2ccccc2C1=O` (configuration not stated), the Potency result is “inactive”.

`CCCCS(=O)(=O)c1oc(-c2cccs2)nc1S(=O)(=O)c1ccccc1`: the Potency result is “inactive”.

For `O=C(CSc1ncnc2c1cnn2CCc1ccccc1)Nc1ccc(F)cc1`, the Potency entry is “inactive”.

For the compound `COc1ccc(Cl)cc1C(=O)NNC(=S)NC1CCCC1`, the Potency result is “inactive”.

With `COc1ccc(-n2nc(C(=O)NCCc3ccc(Cl)cc3)c3c4ccccc4n(C)c3c2=O)cc1Cl`, the Potency entry is “inactive”.

As for `Cc1cc(C)c2oc(C(=O)Nc3ccc(S(=O)(=O)N(C)c4ccccc4)cc3)cc(=O)c2c1`, the Potency entry was “inactive”.

For `O=C(Nc1ccccc1)OCc1cn(-c2ccc(Cl)cc2)nn1`, the Potency entry was “inactive”.

Regarding `COc1cc(OC)cc(C(=O)NCCc2csc3nc(-c4ccccc4F)nn23)c1`, the Potency result was “inactive”.

Turning to `N#Cc1ccccc1NC(=O)c1cccc(COc2ccc(Cl)cc2Cl)c1`, the Potency was 13.5 µM (active).

Turning to `COc1ccc(Cl)cc1NC(=O)C(C)Sc1nc2c(c(=O)[nH]1)CCCC2` (configuration not stated), the Potency entry was “inactive”.

For the compound `Cc1ccc2cccc(NC(=O)C(C)Oc3ccc(C)c(C)c3)c2n1` (configuration not stated), the Potency result was “inactive”.

In the case of `Cc1nc2sccn2c(=O)c1S(=O)(=O)NCCc1ccccc1`, the Potency entry was “inactive”.

Consider `COc1ccc(CCN2C(=O)c3oc4cc(C)cc(C)c4c(=O)c3C2c2ccccc2F)cc1OC` (configuration not stated), for which the Potency entry is “inactive”.

As for `Cc1ccc(-c2nc(Cn3c(=O)cc(-c4ccccc4)c4c(C)nn(C)c43)c(C)o2)cc1`, the Potency result is “inactive”.

Turning to `CCn1nc(C(=O)Nc2ccc(N3CCOCC3)cc2)c2ccccc2c1=O`, the Potency entry was “inactive”.

Regarding `COC(=O)c1ccc(NC(=O)CCc2c(C)nc3c(c(C)nn3-c3ccc(C)cc3)c2C)cc1`, the Potency result was “inactive”.

As to `Cc1cc(OC(C)C(=O)Nc2ccc(S(=O)(=O)Nc3onc(C)c3C)cc2)cc(C)c1Cl` (configuration not stated), the Potency entry is “inactive”.

With `Cc1cc(C)c(NC(=O)CSc2nc3nccnc3c(=O)n2CCc2c[nH]c3ccccc23)c(C)c1`, the Potency result was “inactive”.

With `CC(=O)Nc1ccc(NC(=O)CSc2nnc(C3CC3)n2-c2ccccc2)cc1`, the Potency result is “inactive”.

With `Fc1ccc2nc(Nc3nc4c(s3)CCCC4)sc2c1`, the Potency is 3.01 µM (active).

For `COc1ccc(C(=O)CSc2nnnn2C)c(OC)c1`, the Potency entry was “inactive”.

As to `Nc1nonc1C(=O)NCCc1ccccc1`, the Potency entry is “inactive”.

`COc1cc(OC)cc(C(=O)Nc2ccc(S(=O)(=O)Nc3cc(C)on3)cc2)c1`: the Potency result is “inactive”.

As for `O=C(Cc1cccs1)N(CC1CCCO1)C1(C(=O)NC2CCCCC2)CCCCC1` (configuration not stated), the Potency result is “inactive”.

Regarding `C/C(N)=C(/C#N)C(=O)COC(=O)c1cc(-c2cccc(Br)c2)nc2ccccc12`, the Potency result is “inactive”.

As for `CCc1nc2ccccc2c(C(=O)NCc2ccc(OC)cc2)c1C`, the Potency result is “inactive”.

For `COc1cc2nc(NCC(C)c3ccccc3)n3nc(-c4ccccc4)nc3c2cc1OC` (configuration not stated), the Potency entry is “inactive”.

As to `Oc1c(Br)cccc1/C=N/Nc1c(F)c(F)c(F)c(F)c1F`, the Potency entry was “inactive”.

In the case of `O=C(O)Cc1sc(-c2ccccc2)nc1-c1cccs1`, the Potency was 23.9 µM (active).

Consider `Cc1cc(/C=C2/SC(=O)N(CC(=O)N3CCCC3)C2=O)ccc1N1CCOCC1`, for which the Potency is 16.9 µM (active).

`O=C1CSC2(C(=O)N(Cc3ccccc3)c3ccccc32)N1c1cccc(F)c1` (configuration not stated): the Potency entry was “inactive”.

`COCCNC(=O)c1cc(-c2cccc(Cl)c2)on1`: the Potency result is “inactive”.

For `COC(=O)c1cc(Oc2ccc(S(=O)(=O)N3CCOCC3)cc2[N+](=O)[O-])cc(C(=O)OC)c1`, the Potency result was “inactive”.

In the case of `CCN(CC)S(=O)(=O)c1ccc(N2CCOCC2)c(NC(=O)C2COc3ccccc3O2)c1` (configuration not stated), the Potency entry was “inactive”.

On to `O=C(Cc1ccccc1)NCC1OCCc2ccccc21` (configuration not stated), for which the Potency entry is “inactive”.

With `O=C(Cc1cccs1)N1CCCC(c2nc(-c3ccc(S(=O)(=O)N4CCCC4)cc3)no2)C1` (configuration not stated), the Potency result is “inactive”.

Consider `O=C(Cn1ccc(=O)[nH]c1=O)Nc1ccc(C(=O)O)c(O)c1`, for which the Potency entry was “inactive”.

`CCOC(=O)c1c(S(=O)(=O)N2CCC(C(=O)NCc3ccccc3OC)CC2)c(C)n(C)c1C`: the Potency entry is “inactive”.

For the compound `COc1ccc(C)cc1NC(=O)c1ccc(-c2ccc(C(C)=O)cc2)o1`, the Potency result was “inactive”.

For the compound `Cc1cc(-c2ccccc2)n2nc(-c3ccccc3)cc2n1`, the Potency result is “inactive”.

Take `CCOc1ccccc1NC(=O)c1ccc2c(c1)CCN2S(=O)(=O)c1ccc(C)cc1`: the Potency entry was “inactive”.

In the case of `COc1ccc(-c2csc(-c3c(N)c(C(=O)c4ccc(OC)c(OC)c4)n4ccccc34)n2)cc1`, the Potency result was “inactive”.

Turning to `CC(=O)Oc1ccc2c(c1)C(=O)c1ccccc1C2=O`, the Potency is 8.49 µM (active).

Take `O=S(=O)(c1cccs1)N1CCN(CCOc2ccccc2)CC1`: the Potency entry was “inactive”.

As to `COC(=O)CNC(=O)c1cc(-c2ccncc2)nc2ccccc12`, the Potency result was “inactive”.

Turning to `COc1ccc(Cl)cc1NC(=O)CSc1nc(-c2cccs2)cc(C(F)(F)F)n1`, the Potency result is “inactive”.

Take `N#Cc1c(NC(=O)C2CCCO2)sc2c1CCCCC2` (configuration not stated): the Potency was 13.5 µM (active).

As for `COC(=O)Cc1csc(Nc2c(C)n(C)n(-c3ccccc3)c2=O)n1`, the Potency entry was “inactive”.

As to `O=S(=O)(c1ccc(Sc2nnc3ccccn23)nc1)N1CCOCC1`, the Potency result is “inactive”.

On to `COc1ccc(NC(=O)c2sccc2SCC#N)cc1`, for which the Potency was 13.5 µM (active).

Consider `Cc1cccc(N(C(=O)c2ccc(CN3CCOCC3)o2)C(C(=O)NC2CCCCC2)c2ccc(F)cc2)c1` (configuration not stated), for which the Potency result is “inactive”.

As for `O=C(Nc1ccccc1)c1cc2ccccc2[nH]1`, the Potency was 9.53 µM (active).

`CCCCN(Cc1ccccc1)C(=O)C1CCN(Cc2sccc2C)CC1`: the Potency result is “inactive”.

Take `O=C(Nc1ccnc(-c2ccncc2)n1)c1cccs1`: the Potency entry is “inactive”.

On to `CCOC(=O)c1ccc(Nc2cc(C)nc3nc(C)nn23)cc1`, for which the Potency result is “inactive”.
